In PubChem BioAssay (Tox21):
“And” between values parts separate entries of the source, which are not always exact repeats. Equal entries are not always repeated. Values without a mark were called inactive. Records with an inconclusive call do not appear. A call without a number means that no potency is given here. The source made the active and inactive calls. The call rests on the fitted dose curve; in most records, active means well fitted curve in the direction sought with a large enough effect in the repeat runs; inconclusive means weak or mixed curves; inactive means no such curve, though single readings can be large; an effect the other way counts as inactive or inconclusive.

How the values were obtained:
[1] = Caspase-3/7 induction in CHO-K1 cells by small molecules, qHTS cell viability counter screen (AID 1346979); further: nearly all actives have a fitted effect of over 35% in size; further: potency means the concentration at half of the fitted maximal effect
In short: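 To flag cytotoxic compounds, treated CHO-K1 wild-type cells were given CellTiter-Fluor at 16hr and read fluorescently after 1hr at 37C; the caspase-3/7 luminescence was measured in these same wells.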

[2] = Caspase-3/7 induction in CHO-K1 cells by small molecules, qHTS assay (AID 1346980); further: nearly all actives have a fitted effect of over 15% in size
In short: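 Wild-type cells were seeded at 1,500 per well and settled 5 hr at 37 C, 5% CO2, then exposed to DMSO-dissolved compounds for 17 hr. Caspase-Glo 3/7 reagent was added, and luminescence was read after 30min at room temperature.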

[3] = Caspase-3/7 induction in HepG2 cells by small molecules, qHTS cell viability counter screen (AID 1346981); further: nearly all actives have a fitted effect of over 30% in size; further: potency means the concentration at half of the fitted maximal effect; on activity change, negative = cytotoxicity: series mostly up to about 92 µM
In short: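 The parent HepG2 line is plated at 2,000 cells per well and rested 5 hr before compound pinning from DMSO stocks. Following a 16-hr treatment at 37 C, a fluorogenic live-cell substrate (CellTiter-Fluor) reports viability after 1 hr.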

[4] = biological target: Nuclear receptor subfamily 1 group I member 2 (Homo sapiens) (UniProt O75469); assay: Human pregnane X receptor (PXR) small molecule agonists, qHTS assay (AID 1346982); further: nearly all actives have a fitted effect of over 35% in size; further: potency means the concentration at half of the fitted maximal effect
In short: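 After plating in 5% charcoal-stripped FBS and a 5 hr rest, PXR-Luc HepG2 cells received compounds in DMSO. Following 24 hr at 37 C, ONE-Glo was added and light output read.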

[5] = biological target: Cytochrome P450 2C19 (Homo sapiens) (UniProt P33261); assay: Cytochrome P450 Family 2 Subfamily C Member 19 (CYP2C19) small molecule antagonists: luciferase reporter qHTS assay (AID 1671197); further: nearly all actives have a fitted effect of over 65% in size; further: potency means the concentration at half of the fitted maximal effect; on activity change, negative = inhibition: series mostly up to about 120 µM
In short: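 P450-Glo CYP2C19 system: enzyme-substrate mix with compound 10 min at room temperature, then NADPH regeneration solution, 1 h at 37C. Proluciferin-to-luciferin conversion detected by luminescence after 20 min with detection reagent; ketoconazole as positive control.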

[6] = biological target: Cytochrome P450 2C9 (Homo sapiens) (UniProt P11712); assay: Cytochrome P450 Family 2 Subfamily C Member 9 (CYP2C9) small molecule antagonists: luciferase reporter qHTS assay (AID 1671198); further: nearly all actives have a fitted effect of over 50% in size; further: potency means the concentration at half of the fitted maximal effect; on activity change, negative = inhibition: series mostly up to about 120 µM
In short: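 CYP2C9 activity was measured with a P450-Glo proluciferin substrate. Enzyme–substrate mix was held with compound for 10 min at room temperature, then NADPH regeneration solution was added for 1 h at 37C. Luciferin product was read as luminescence.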

[7] = biological target: Cytochrome P450 2D6 (Homo sapiens) (UniProt P10635); assay: Cytochrome P450 Family 2 Subfamily D Member 6 (CYP2D6) small molecule antagonists: luciferase reporter qHTS assay (AID 1671196); further: nearly all actives have a fitted effect of over 50% in size; further: potency means the concentration at half of the fitted maximal effect; on activity change, negative = inhibition: series mostly up to about 120 µM
In short: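 Quantitative HTS of Tox21 chemicals against CYP2D6 using a luminescent proluciferin substrate. After NADPH addition, 1 h room-temperature reaction; luminescence recorded 20 min post detection reagent.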

[8] = biological target: Nuclear receptor subfamily 1 group I member 2 (Rattus norvegicus) (UniProt Q9R1A7); assay: Rat pregnane X receptor (rPXR) activation by small molecules, qHTS assay (AID 1346983); conditions: rPXR luciferase reporter cells, One-Glo luminescence, 24 h; hits give high values; further: nearly all actives have a fitted effect of over 20% in size
In short: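 Cell-based rPXR luciferase reporter assay, 2,000 cells per well, rested 5hr at 37 C before compound addition in DMSO, then 24 hr at 37 C. One-Glo reagent was added and luminescence read after 30 min at room temperature.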

[9] = biological target: Nuclear receptor subfamily 1 group I member 2 (Homo sapiens) (UniProt O75469); assay: CYP3A4 induction through human pregnane X receptor (PXR) by small molecules, qHTS assay (AID 1346984); further: nearly all actives have a fitted effect of over 40% in size
In short: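 Human PXR activation is tracked via CYP3A4 promoter-luciferase in DPX-2 (HepG2) cells. Compounds treat cells for 24hr at 37C, and luminescence is read after One-Glo.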

Chain of Nuclear receptor subfamily 1 group I member 2 (Rattus norvegicus) (Q9R1A7 whole entry, looked up): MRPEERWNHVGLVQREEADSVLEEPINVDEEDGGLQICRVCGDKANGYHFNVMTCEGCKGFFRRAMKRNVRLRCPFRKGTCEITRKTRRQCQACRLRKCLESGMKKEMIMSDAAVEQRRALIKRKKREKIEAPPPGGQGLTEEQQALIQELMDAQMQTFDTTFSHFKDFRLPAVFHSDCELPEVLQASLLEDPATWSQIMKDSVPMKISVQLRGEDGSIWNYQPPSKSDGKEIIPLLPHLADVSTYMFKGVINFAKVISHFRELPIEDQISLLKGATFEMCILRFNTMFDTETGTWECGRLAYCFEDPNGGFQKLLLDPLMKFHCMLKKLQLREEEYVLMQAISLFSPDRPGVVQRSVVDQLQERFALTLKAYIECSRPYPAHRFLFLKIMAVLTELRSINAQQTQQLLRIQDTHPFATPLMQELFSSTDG
Chain of Nuclear receptor subfamily 1 group I member 2 (Homo sapiens) (O75469 whole entry, looked up): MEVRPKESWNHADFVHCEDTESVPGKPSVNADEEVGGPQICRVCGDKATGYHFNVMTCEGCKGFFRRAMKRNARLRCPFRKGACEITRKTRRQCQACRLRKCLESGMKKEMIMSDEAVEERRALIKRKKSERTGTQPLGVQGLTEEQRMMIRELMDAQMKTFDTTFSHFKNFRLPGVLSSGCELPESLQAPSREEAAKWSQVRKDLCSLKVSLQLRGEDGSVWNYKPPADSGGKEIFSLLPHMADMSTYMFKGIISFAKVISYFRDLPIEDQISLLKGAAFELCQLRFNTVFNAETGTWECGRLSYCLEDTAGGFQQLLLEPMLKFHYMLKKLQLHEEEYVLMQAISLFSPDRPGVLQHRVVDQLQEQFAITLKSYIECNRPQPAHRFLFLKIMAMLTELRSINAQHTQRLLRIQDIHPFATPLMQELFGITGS
Chain of Cytochrome P450 2D6 (Homo sapiens) (P10635 whole entry, looked up): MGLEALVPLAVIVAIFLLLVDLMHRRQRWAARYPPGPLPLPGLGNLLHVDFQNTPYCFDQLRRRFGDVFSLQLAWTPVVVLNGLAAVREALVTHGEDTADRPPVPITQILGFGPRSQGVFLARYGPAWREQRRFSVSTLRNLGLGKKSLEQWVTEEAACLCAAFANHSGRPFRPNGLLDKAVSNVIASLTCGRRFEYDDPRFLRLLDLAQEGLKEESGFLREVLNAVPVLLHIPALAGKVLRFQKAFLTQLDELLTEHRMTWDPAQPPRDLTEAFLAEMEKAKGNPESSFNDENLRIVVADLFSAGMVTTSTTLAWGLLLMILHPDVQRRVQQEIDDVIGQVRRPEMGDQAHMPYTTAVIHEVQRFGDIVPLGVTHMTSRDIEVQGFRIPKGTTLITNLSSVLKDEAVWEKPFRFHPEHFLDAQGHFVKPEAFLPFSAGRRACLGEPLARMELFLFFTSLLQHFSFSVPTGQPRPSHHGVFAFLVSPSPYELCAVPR
Chain of Cytochrome P450 2C9 (Homo sapiens) (P11712 whole entry, looked up): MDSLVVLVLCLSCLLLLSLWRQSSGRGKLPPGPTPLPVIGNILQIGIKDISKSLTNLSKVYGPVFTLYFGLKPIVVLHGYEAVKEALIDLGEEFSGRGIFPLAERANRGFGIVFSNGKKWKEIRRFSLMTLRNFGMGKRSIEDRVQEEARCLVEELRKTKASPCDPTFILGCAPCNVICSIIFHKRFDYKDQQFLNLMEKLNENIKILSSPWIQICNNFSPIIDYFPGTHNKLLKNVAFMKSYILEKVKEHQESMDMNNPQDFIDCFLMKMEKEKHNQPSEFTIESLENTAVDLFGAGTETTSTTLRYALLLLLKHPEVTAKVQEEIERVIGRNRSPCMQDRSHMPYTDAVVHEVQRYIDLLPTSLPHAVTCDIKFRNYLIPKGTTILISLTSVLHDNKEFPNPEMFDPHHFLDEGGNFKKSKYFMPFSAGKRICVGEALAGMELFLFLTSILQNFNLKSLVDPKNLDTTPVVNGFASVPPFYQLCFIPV
Chain of Cytochrome P450 2C19 (Homo sapiens) (P33261 whole entry, looked up): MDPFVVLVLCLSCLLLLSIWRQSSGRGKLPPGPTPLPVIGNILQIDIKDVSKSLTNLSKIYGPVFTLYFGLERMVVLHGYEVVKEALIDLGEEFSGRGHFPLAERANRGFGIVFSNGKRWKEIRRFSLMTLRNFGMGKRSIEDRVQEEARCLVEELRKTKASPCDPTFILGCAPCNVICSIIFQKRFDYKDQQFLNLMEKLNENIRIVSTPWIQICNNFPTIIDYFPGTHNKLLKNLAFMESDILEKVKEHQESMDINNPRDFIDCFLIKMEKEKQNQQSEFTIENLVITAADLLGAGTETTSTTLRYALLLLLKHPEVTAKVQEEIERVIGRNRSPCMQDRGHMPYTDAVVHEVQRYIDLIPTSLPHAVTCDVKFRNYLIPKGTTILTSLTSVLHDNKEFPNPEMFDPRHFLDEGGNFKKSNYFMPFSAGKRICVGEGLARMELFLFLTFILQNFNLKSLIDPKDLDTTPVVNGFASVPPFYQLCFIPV

## O=c1oc2cc(O)ccc2c2oc3cc(O)ccc3c12
[1]
  Potency: inactive
[2]
  Potency: inactive
[3]
  Potency: inactive
[4]
  Potency: 65.7 µM (active)
[5]
  Potency: 76.4 µM (active)
[6]
  Potency: 68.1 µM (active)

## Clc1ccnc(Cl)n1
[1]
  Potency: inactive
[2]
  Potency: inactive
[3]
  Potency: inactive
[4]
  Potency: inactive
[5]
  Potency: inactive
[6]
  Potency: inactive

## O=C(O)O
[1]
  activity change, negative = cytotoxicity: 0.8% [at 8.39 µM]
[2]
  caspase-3/7 activation: 0.298% [at 8.39 µM]
[3]
  activity change, negative = cytotoxicity: -0.291% [at 8.39 µM]
[4]
  activation: 4.39% [at 8.39 µM]
[5]
  Potency: 3.86 µM (active)

## O=[N+]([O-])c1ccc(F)c(Cl)c1
[1]
  Potency: inactive
[2]
  Potency: inactive
[3]
  Potency: inactive
[4]
  Potency: inactive
[5]
  Potency: 79.9 µM (active)

## O=C(Nc1ccc2c(O)c(N=Nc3ccc(N=Nc4ccc(S(=O)(=O)O)cc4)cc3)c(S(=O)(=O)O)cc2c1)c1ccccc1
[1]
  Potency: 15.4 µM (active)
[2]
  Potency: inactive
[3]
  Potency: 24.3 µM (active)
[4]
  Potency: inactive
[7]
  Potency: 35.6 µM (active)
[6]
  Potency: 20 µM (active)

## CN(C)CCN1CCN(c2cccc(Cl)c2)C1=O
[1]
  Potency: inactive
[2]
  Potency: inactive
[3]
  Potency: inactive
[4]
  Potency: inactive
[5]
  Potency: inactive
[6]
  Potency: inactive

## CC[N+](CC)(CC)CCOC(=O)C(C1CCCC1)C1CCCC1
[1]
  Potency: inactive
[2]
  Potency: inactive
[3]
  Potency: inactive
[4]
  Potency: inactive
[7]
  Potency: 1.95 µM (active)
[6]
  Potency: inactive

## COc1ccc(NC(=O)CC(C)=O)cc1
[1]
  Potency: inactive
[2]
  Potency: inactive
[3]
  Potency: inactive
[4]
  Potency: inactive
[5]
  Potency: inactive
[6]
  Potency: inactive

## CC(C)(C)CC(C)(C)c1ccc(Nc2ccc(C(C)(C)CC(C)(C)C)cc2)cc1
[1]
  activity change, negative = cytotoxicity: 5.88% [at 8.39 µM]
[2]
  caspase-3/7 activation: 2.02% [at 8.39 µM]
[3]
  activity change, negative = cytotoxicity: 3.23% [at 8.39 µM]
[4]
  activation: 4.4% [at 8.39 µM]
[5]
  activity change, negative = inhibition: -21.4% [at 10.5 µM]

## Cc1ccc(-c2ccccc2)cc1
[1]
  Potency: inactive
[2]
  Potency: inactive
[3]
  Potency: inactive
[4]
  Potency: inactive
[5]
  Potency: inactive
[6]
  Potency: inactive

## C[Si](Cl)(c1ccccc1)c1ccccc1
[1]
  Potency: inactive
[2]
  Potency: inactive
[3]
  Potency: inactive
[4]
  Potency: 59.6 µM (active)
[5]
  Potency: 1.95 µM (active)
[6]
  Potency: 4.37 µM (active)

## CCCCCCC1CCCC(=O)O1 (stereo not drawn)
[1]
  Potency: inactive
[2]
  Potency: inactive
[3]
  Potency: inactive
[5]
  Potency: inactive
[6]
  Potency: 25.2 µM (active)

## CNC(=O)c1ccccc1Sc1ccc2c(/C=C/c3ccccn3)n[nH]c2c1
[1]
  Potency: 26.6 µM (active)
[2]
  Potency: inactive
[4]
  Potency: 0.376 µM (active)
[5]
  Potency: 17.4 µM (active)
[6]
  Potency: 6.92 µM (active)

## CN1CCC[C@@H]1CCO[C@](C)(c1ccccc1)c1ccc(Cl)cc1
[1]
  Potency: 26.6 µM (active)
[2]
  Potency: inactive
[8]
  max activation: 6.7%

## Cc1c(C)c([N+](=O)[O-])c(C(C)(C)C)c([N+](=O)[O-])c1C
[1]
  Potency: inactive
[2]
  Potency: inactive
[3]
  Potency: inactive
[7]
  Potency: inactive
[5]
  Potency: 28.3 µM (active)
[6]
  Potency: 35.6 µM (active)

## COc1cc(C)ccc1O
[1]
  Potency: inactive
[2]
  Potency: inactive
[4]
  Potency: inactive
[7]
  Potency: inactive
[5]
  Potency: 56.4 µM (active)
[6]
  Potency: inactive

## CN1CCN(Cc2cc(-c3ccc4[nH]c(=O)oc4c3)co2)[C@@H](c2ccc(F)cc2)C1
[1]
  Potency: 58.8 µM (active)
[2]
  Potency: inactive
[4]
  Potency: 10.5 µM (active)
[7]
  Potency: 34.3 µM (active)
[6]
  Potency: inactive

## Cc1ccc(N/N=c2\c(=O)cc/c(=N\Nc3ccc(S(=O)(=O)O)cc3)c2=O)c(C)c1
[1]
  Potency: 27.3 µM (active)
[2]
  Potency: inactive
[3]
  Potency: 54.5 µM (active)
[5]
  Potency: 79.6 µM (active)
[6]
  Potency: 35.6 µM (active)

## O=C(/C=C/c1ccccc1)OC/C=C/c1ccccc1
[1]
  Potency: inactive
[2]
  Potency: inactive
[3]
  Potency: inactive
[7]
  Potency: inactive
[5]
  Potency: 35.6 µM (active)
[6]
  Potency: 31.7 µM (active)

## CN(C)Cc1cc(C(C)(C)C)c(O)c(C(C)(C)C)c1
[1]
  Potency: inactive
[2]
  Potency: inactive
[3]
  Potency: inactive
[5]
  Potency: 10 µM (active)
[6]
  Potency: 11.2 µM (active)

## O=C(c1ccc(O)c(O)c1)c1ccc(O)cc1O
[1]
  Potency: 54.4 µM (active)
[2]
  Potency: inactive
[4]
  Potency: 54.4 µM (active)
[5]
  Potency: 17.8 µM (active)
[6]
  Potency: inactive

## O=c1[nH]c(=O)n([C@H]2C[C@H](O)[C@@H](CO)O2)cc1F
[1]
  Potency: inactive
[2]
  Potency: inactive
[3]
  Potency: inactive
[8]
  max activation: -2.43%
[9]
  Potency: inactive
[5]
  Potency: inactive
[6]
  Potency: inactive

## C#CC1(O)CC[C@H]2[C@@H]3CCC4=CCCC[C@@H]4[C@H]3CC[C@@]21C (stereo partly drawn)
[1]
  Potency: 61.1 µM (active) and 26.6 µM (active)
[2]
  Potency: inactive
[8]
  max activation: -0.183%
[7]
  Potency: inactive
[5]
  Potency: 7.96 µM (active) and 11 µM (active)
[6]
  Potency: 7.1 µM (active) and 6.92 µM (active)

## NC[C@H]1O[C@H](O[C@H]2[C@H](O[C@@H]3O[C@H](CO)[C@@H](O)[C@H]3O)C(O)[C@H](N)C[C@@H]2N)[C@H](N)[C@@H](O)[C@@H]1O (stereo partly drawn)
[1]
  activity change, negative = cytotoxicity: 6.09% [at 8.39 µM]
[2]
  caspase-3/7 activation: -0.0652% [at 8.39 µM]
[3]
  activity change, negative = cytotoxicity: 8% [at 8.39 µM]
[8]
  max activation: 3.62%
[7]
  activity change, negative = inhibition: -0.538% [at 10.5 µM]
[6]
  activity change, negative = inhibition: 2.46% [at 10.5 µM]
